# hgDAF12 agonist: H. glycines DAF-12 receptor agonists, primary screen, cell-based, luminescence, HEK293, GAL4 fusion, UAS-luciferase. HEK293 GAL4-hgDAF12 UAS-luciferase reporter, agonist luminescence; normalized to butyrate control. Nuclear hormone receptor DAF-12 (Heterodera glycines), GAL4 fusion. 1.8% of 370,000 active. activation, % at 6.8 µM. AID 687014, 2013;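 active = activation above a cutoff set at the mean of all screened compounds plus 3 SD, cut at about 10% in these data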
# hcDAF-12 act: H. contortus DAF-12 nuclear receptor activators, primary screen, cell-based, luminescence, HEK293, lit1-tk-luc reporter. HEK293 hcDAF-12 lit1-tk-luc reporter; 0% DMSO, 100% Δ7-dafachronic acid. 1.4% of 370,000 active. activation, % at 6.8 µM. AID 652067, 2013;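 active = activation above the mean of all tested compounds plus 3 SD, cut at about 5.5% in these data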
# DAX1 inh-1: DAX1 (NR0B1) inhibitors on StAR promoter, primary screen, cell-based, luminescence, SF-1 (NR5A1), full-length DAX-1; HEK293T StAR-luciferase reporter, SF-1/DAX-1 repression relief; inhibition, % at 6.8 µM; 1.1% of 370,000 active; AID 652010, 2013;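 active = inhibition above the mean over all tested compounds plus 3 SD, cut at about 3.6% in these data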;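 note: higher inhibition means more luminescence from relief of DAX-1 repression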
# ssDAF12 agonist: S. stercoralis DAF-12 nuclear receptor activators, primary screen, cell-based, luminescence, HEK293, GRIP1 co-expression, lit1-tk-luc; Nuclear hormone receptor DAF-12 (Strongyloides stercoralis); HEK293 ssDAF-12/GRIP1 lit1-tk-luc reporter; % of 3 µM dafachronic acid response; activation, % at 6.8 µM; 1% of 370,000 active;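 active = activation above the mean over all tested compounds plus 3 SD, cut at about 0.9% in these data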
# DAX1 inh-2: DAX1 (NR0B1) inhibitors, primary screen, cell-based, HEK293, Gal4-DAX1, luciferase luminescence; Nuclear receptor subfamily 0 group B member 1 (Homo sapiens), P51843; HEK293 Gal4-DAX1 luciferase reporter; inhibition, % at 6.75 µM; 0.99% of 340,000 active; AID 504766, 2011;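 active = inhibition above the mean over all tested compounds plus 3 SD, cut at about 4.2% in these data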;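 note: inhibition shows as a rise in luminescence from relieved DAX1 repression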
# Target sequence (P51843 207-470 limits assumed): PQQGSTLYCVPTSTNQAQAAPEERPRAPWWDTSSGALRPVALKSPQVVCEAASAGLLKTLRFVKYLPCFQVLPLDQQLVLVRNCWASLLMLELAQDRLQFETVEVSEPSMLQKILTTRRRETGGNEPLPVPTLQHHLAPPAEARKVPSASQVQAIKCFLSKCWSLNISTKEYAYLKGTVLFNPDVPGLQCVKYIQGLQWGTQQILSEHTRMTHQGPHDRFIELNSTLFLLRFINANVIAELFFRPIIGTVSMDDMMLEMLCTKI
# Hits are given with their value; . = inactive; / = no result given. An excerpt weighted towards active compounds, which were near 4.1% of everything screened.
SMILES,hgDAF12 agonist,hcDAF-12 act,DAX1 inh-1,ssDAF12 agonist,DAX1 inh-2
COc1ccc(Cc2nc3ccc(C(=O)NCc4cccc(C)n4)cc3o2)cc1OC,.,.,.,.,.
CCN1CCCC1CNC(=O)c1cc2c(-c3ccc(Cl)cc3)nn(C)c2s1 (configuration not stated),/,/,/,/,4.6
Cc1cc(C)cc(OCC(O)CN2CC(C)OC(C)C2)c1 (configuration not stated),.,.,.,.,6.5
CCCCCN1CCCCC(NC(=O)c2ccc(C)cc2)C1=O (configuration not stated),.,.,.,.,/
O=C(NCCN1CCCCC1)Nc1ccc([N+](=O)[O-])cc1,.,.,.,.,8.7
COC(=O)C1CN(Cc2cn(Cc3ccc(OC)cc3)nn2)CCS(=O)(=O)N1Cc1ccc(Cl)cc1 (configuration not stated),.,.,.,.,/
Cc1[nH]n(-c2ccccc2)c(=O)c1/C=N/O,.,.,.,.,.
O=C(c1cccs1)C1CCN(c2ncnc3sccc23)CC1,.,.,/,.,/
O=C(NCCN1C(=O)C2C3C=CC(C3)C2C1=O)c1cc(F)cc(F)c1 (configuration not stated),.,.,.,.,/
CCOC(=O)C1=CCN(S(=O)(=O)c2cccc(Cl)c2)C1c1ccc(Cl)c(Cl)c1 (configuration not stated),.,.,.,.,/
O=C(O)c1ccc(C=NNC(=O)c2ccccc2NS(=O)(=O)c2cccs2)cc1,.,.,3.7,.,.
CSc1cccc(NC(=O)c2nnn(Cc3ccccc3)c2N)c1,.,.,.,.,.
Cc1ccnc(NC(=O)CNC(=O)c2ccc(C)s2)c1,.,.,4.0,.,.
N/C(=N\NC(=O)c1ccccc1)c1cc2ccccc2oc1=O,12,.,.,.,.
CNC(=O)CCC(=O)Nc1ccc(C)cc1,.,.,.,.,4.7
CCN(CC)CCCn1c2c(c(SCC(=O)Nc3ccccc3Cl)nc1=O)CCC2,.,.,.,.,.
Cc1cc(C)c2cc3c(N)c(C(=O)N4CCOCC4)sc3nc2c1,.,.,.,.,.
COc1ccc(C2Nc3cccc4cccc(c34)N2)cc1Br,.,.,.,1.1,.
CC(C)n1cc(/C=N/Nc2ccc(Cl)c(C(=O)O)c2)c2ccccc21,/,/,/,/,4.5
NS(=O)(=O)c1ccc(NC(=O)CSc2nc3ccccc3c(=O)n2-c2ccc(Br)cc2)cc1,.,.,.,.,/
COc1ccc(C(=O)C(=NNc2ccccc2)c2ccc(OC)cc2)cc1,.,.,.,.,.
COc1ccc(C2C(C(=O)Nc3cc(OC)ccc3OC)CCC(=O)N2c2ccc(OC)cc2)cc1 (configuration not stated),.,.,.,.,/
CN1C(=O)C(CC(=O)Nc2ccc(F)cc2)N(Cc2cccs2)C1=S (configuration not stated),.,.,.,9.6,.
CC1=C2NC(N)=[N+](Cc3ccccc3)CC2n2c(=O)n(-c3ccccc3)c(=O)n2C1 (configuration not stated),.,.,.,.,/
COc1ccc(C(=O)CN2C(=O)c3ccccc3C2=O)cc1,.,.,.,1.5,/
SMILES,hgDAF12 agonist,hcDAF-12 act,DAX1 inh-1,ssDAF12 agonist,DAX1 inh-2
COc1ccccc1N1C(=O)S/C(=C\c2cccs2)C1=O,.,.,.,1.0,.
C=CCOc1ccc(/C=C(\C#N)C(=O)Nc2ccccn2)cc1OC,.,.,.,.,4.7
CC(=O)Nc1ccc(-c2cn3ccsc3n2)cc1,12,.,.,.,.
CCOC(=O)C1(Cc2cccc(OC)c2)CCCN(C(=O)c2ccc(OC)o2)C1 (configuration not stated),.,.,4.3,.,.
O=C(CSc1nnc(-c2cnccn2)n1-c1ccccc1)c1ccccc1Br,.,.,.,.,/
Cc1cc2nc(C(C)(C)C)c(Cc3ccsc3)n2c(C)c1Br,.,.,4.1,.,/
CC(C)(C)c1cc(NC(=O)c2c(F)cccc2Cl)n(-c2ccccc2)n1,.,.,.,.,4.5
Cc1ccc(C(CC(=O)N2CCCCC2)c2ccccc2)c(O)c1C (configuration not stated),.,.,.,1.6,.
